Experimental data as given in PubChem BioAssay (NCATS).
Results filed as inconclusive are left out. Entries that show only a call come without a potency. A number with no mark means an inactive call. Activity calls are given as the source filed them. Unless noted, the call rests on the fitted dose curve.

These molecules were tested against Estrogen receptor (Homo sapiens) (UniProt P03372) (assay: qHTS assay for small molecule antagonists of estrogen receptor alpha signaling (AID 588513; active means well fitted curve in the direction sought with a large enough effect in the signal ratio, with a control signal flat, not every such curve was filed as active; the % refers to the signal ratio)). Settings: ER-alpha-UAS-bla HEK293, beta-lactamase ratio, antagonist mode; series mostly up to 76.9 µM.
Summary of the method: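 Fluorescence from CCF4 substrate after 2 h at room temperature gave reporter activity; cells had been exposed to compound and 0.5nM 17-beta-estradiol for 18 h at 37 C. Hill-equation fitting yielded IC50 and maximal response.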

Chain of Estrogen receptor (Homo sapiens) (P03372 whole entry, looked up): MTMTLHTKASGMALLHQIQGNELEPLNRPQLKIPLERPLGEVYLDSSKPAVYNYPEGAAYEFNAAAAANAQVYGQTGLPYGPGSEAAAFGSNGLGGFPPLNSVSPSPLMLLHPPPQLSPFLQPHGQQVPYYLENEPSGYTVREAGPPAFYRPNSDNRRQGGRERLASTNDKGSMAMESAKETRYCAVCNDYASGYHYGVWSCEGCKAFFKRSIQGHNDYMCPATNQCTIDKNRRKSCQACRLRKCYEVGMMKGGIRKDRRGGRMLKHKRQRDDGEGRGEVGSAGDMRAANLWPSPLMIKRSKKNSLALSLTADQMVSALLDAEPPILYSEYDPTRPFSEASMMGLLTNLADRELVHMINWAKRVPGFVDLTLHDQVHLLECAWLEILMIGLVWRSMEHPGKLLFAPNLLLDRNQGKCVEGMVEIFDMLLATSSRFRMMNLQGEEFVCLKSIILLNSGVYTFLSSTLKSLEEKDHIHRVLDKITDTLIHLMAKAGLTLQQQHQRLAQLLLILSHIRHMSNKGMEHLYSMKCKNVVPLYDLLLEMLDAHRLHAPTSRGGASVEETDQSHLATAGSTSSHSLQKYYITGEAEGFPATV

Question: How did the Potency turn out when `CNc1nc(=O)n(C2CCCCC2)c(=O)n1C` was run?
Answer: inactive

Question: Which Potency does the source give for `CCCCCCCC[Si](Cl)(Cl)Cl` here?
Answer: inactive

Question: For `CCCCCCCOC(=O)c1ccccc1C(=O)OCCCCCCC`, which Potency is on record?
Answer: inactive

Question: How did the Potency turn out when `C=Cc1ccc(P(c2ccccc2)c2ccccc2)cc1` was run?
Answer: inactive

Question: Which Potency does the source give for `CCCCCCCCCCCCCCCCCCN` here?
Answer: inactive

Question: How did the Potency turn out when `CC(=O)N(CCN(C(C)=O)C(C)=O)C(C)=O` was run?
Answer: inactive

Question: How did the Potency turn out when `CCCC/C=C\CCCCCCCCO` was run?
Answer: inactive

Question: How did the Potency turn out when `Nc1cc(Cl)nc(C(=O)O)c1Cl` was run?
Answer: inactive

Question: For `C[Si](Cl)(Cl)[Si](C)(Cl)Cl`, which Potency is on record?
Answer: inactive

Question: How did the Potency turn out when `CCCCCCCCCc1ccccc1` was run?
Answer: inactive

Question: How did the Potency turn out when `CS/C(=N\O)C(=O)N(C)C` was run?
Answer: inactive

Question: For `C[Si](Cl)(Cl)c1ccccc1`, which Potency is on record?
Answer: inactive

Question: For `COC(=O)c1c(Cl)nn(C)c1S(=O)(=O)NC(=O)Nc1nc(OC)cc(OC)n1`, which Potency is on record?
Answer: inactive

Question: How did the Potency turn out when `CC1(C)CC(NCCCCCCNC2CC(C)(C)NC(C)(C)C2)CC(C)(C)N1` was run?
Answer: inactive

Question: `Cc1ccc(C(=O)c2ccccc2)cc1` was tested. Which Potency did it give?
Answer: inactive

What follows are molecules tested against Estrogen receptor (Homo sapiens) (UniProt P03372) (assay: qHTS assay for small molecule agonists of estrogen receptor alpha signaling (AID 588514; further: nearly all actives have a fitted effect of over 70% in size)). Settings: ER-alpha-UAS-bla HEK293, beta-lactamase ratio, 18 h; series mostly up to 76.8 µM.
Summary of the method: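 Reporter-gene assay. […] controls beta-lactamase in HEK 293 GripTite cells; after 18 hrs with compound, CCF4 substrate is added for 2 hrs and fluorescence is read.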

Question: For `CNc1nc(=O)n(C2CCCCC2)c(=O)n1C`, which Potency is on record?
Answer: inactive

Question: How did the Potency turn out when `CCCCCCCC[Si](Cl)(Cl)Cl` was run?
Answer: inactive

Question: `CCCCCCCOC(=O)c1ccccc1C(=O)OCCCCCCC` was tested. Which Potency did it give?
Answer: inactive

Question: How did the Potency turn out when `C=Cc1ccc(P(c2ccccc2)c2ccccc2)cc1` was run?
Answer: inactive

Question: With `CCCCCCCCCCCCCCCCCCN` as the molecule, how does the Potency read?
Answer: inactive

Question: `CC(=O)N(CCN(C(C)=O)C(C)=O)C(C)=O` was tested. Which Potency did it give?
Answer: inactive

Question: How did the Potency turn out when `CCCC/C=C\CCCCCCCCO` was run?
Answer: inactive

Question: For `Nc1cc(Cl)nc(C(=O)O)c1Cl`, which Potency is on record?
Answer: inactive

Question: For `C[Si](Cl)(Cl)[Si](C)(Cl)Cl`, which Potency is on record?
Answer: inactive

Question: `CCCCCCCCCc1ccccc1` was tested. Which Potency did it give?
Answer: inactive

Question: How did the Potency turn out when `CS/C(=N\O)C(=O)N(C)C` was run?
Answer: inactive

Question: With `C[Si](Cl)(Cl)c1ccccc1` as the molecule, how does the Potency read?
Answer: inactive

Question: For `COC(=O)c1c(Cl)nn(C)c1S(=O)(=O)NC(=O)Nc1nc(OC)cc(OC)n1`, which Potency is on record?
Answer: inactive

Question: Which Potency does the source give for `CC1(C)CC(NCCCCCCNC2CC(C)(C)NC(C)(C)C2)CC(C)(C)N1` here?
Answer: inactive

Question: With `Cc1ccc(C(=O)c2ccccc2)cc1` as the molecule, how does the Potency read?
Answer: inactive

Each molecule was assayed against Androgen receptor (Homo sapiens) (UniProt P10275) (assay: qHTS assay for small molecule agonists of androgen receptor signaling (AID 588515; active means well fitted curve in the direction sought with a large enough effect in the signal ratio, with a control signal flat; the % refers to the signal ratio)). Settings: AR-UAS-bla HEK293, beta-lactamase ratio, agonist 16 h; activation: hits give high values.
Summary of the method: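 EC50 and efficacy came from Hill fits of titrations (up to 92 uM) normalized to 30 nM R1881 as 100% and DMSO as 0%. Compound exposure was 16 h at 37 C on AR-UAS-bla HEK293 cells, with a 405/460/530 nm CCF4 fluorescence read.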

Chain of Androgen receptor (Homo sapiens) (P10275 whole entry, looked up): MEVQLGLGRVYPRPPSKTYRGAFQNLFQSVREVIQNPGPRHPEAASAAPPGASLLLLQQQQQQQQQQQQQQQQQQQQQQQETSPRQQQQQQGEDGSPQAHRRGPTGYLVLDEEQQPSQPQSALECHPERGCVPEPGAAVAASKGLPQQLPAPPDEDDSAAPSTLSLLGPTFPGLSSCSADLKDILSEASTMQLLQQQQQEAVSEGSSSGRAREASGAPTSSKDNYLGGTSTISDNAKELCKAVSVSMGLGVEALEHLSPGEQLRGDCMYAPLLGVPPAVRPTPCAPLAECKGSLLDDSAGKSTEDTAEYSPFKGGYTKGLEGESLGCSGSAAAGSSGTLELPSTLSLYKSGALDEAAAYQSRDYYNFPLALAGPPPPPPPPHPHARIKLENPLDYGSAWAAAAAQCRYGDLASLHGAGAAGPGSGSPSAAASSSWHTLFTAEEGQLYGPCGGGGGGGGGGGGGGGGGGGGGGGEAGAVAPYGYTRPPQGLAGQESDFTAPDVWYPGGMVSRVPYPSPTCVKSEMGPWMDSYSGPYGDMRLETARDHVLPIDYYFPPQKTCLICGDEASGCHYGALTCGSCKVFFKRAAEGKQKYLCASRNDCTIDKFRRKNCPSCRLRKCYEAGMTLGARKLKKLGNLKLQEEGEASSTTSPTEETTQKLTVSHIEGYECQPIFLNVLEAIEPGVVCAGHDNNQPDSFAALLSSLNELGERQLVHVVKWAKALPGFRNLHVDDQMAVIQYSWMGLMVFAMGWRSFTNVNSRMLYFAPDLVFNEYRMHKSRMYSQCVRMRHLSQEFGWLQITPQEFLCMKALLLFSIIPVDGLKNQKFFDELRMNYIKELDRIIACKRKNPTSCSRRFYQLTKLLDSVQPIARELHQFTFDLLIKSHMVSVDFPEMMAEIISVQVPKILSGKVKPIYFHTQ

Question: How did the activation turn out when `CNc1nc(=O)n(C2CCCCC2)c(=O)n1C` was run?
Answer: -4.83%

Question: `CCCCCCCC[Si](Cl)(Cl)Cl` was tested. Which activation did it give?
Answer: 3.85%

Question: How did the activation turn out when `CCCCCCCOC(=O)c1ccccc1C(=O)OCCCCCCC` was run?
Answer: -1.72%

Question: How did the activation turn out when `C=Cc1ccc(P(c2ccccc2)c2ccccc2)cc1` was run?
Answer: 8.38%

Question: Which activation does the source give for `CCCCCCCCCCCCCCCCCCN` here?
Answer: -9.22%

Question: For `CC(=O)N(CCN(C(C)=O)C(C)=O)C(C)=O`, which activation is on record?
Answer: 11.2%

Question: How did the activation turn out when `CCCC/C=C\CCCCCCCCO` was run?
Answer: 1.62%

Question: With `Nc1cc(Cl)nc(C(=O)O)c1Cl` as the molecule, how does the activation read?
Answer: 6.83%

Question: With `C[Si](Cl)(Cl)[Si](C)(Cl)Cl` as the molecule, how does the activation read?
Answer: 0.564%

Question: For `CCCCCCCCCc1ccccc1`, which activation is on record?
Answer: 1.05%

Question: How did the activation turn out when `CS/C(=N\O)C(=O)N(C)C` was run?
Answer: 11.7%

Question: `C[Si](Cl)(Cl)c1ccccc1` was tested. Which activation did it give?
Answer: 5.21%

Question: For `COC(=O)c1c(Cl)nn(C)c1S(=O)(=O)NC(=O)Nc1nc(OC)cc(OC)n1`, which activation is on record?
Answer: 5.65%

Question: With `CC1(C)CC(NCCCCCCNC2CC(C)(C)NC(C)(C)C2)CC(C)(C)N1` as the molecule, how does the activation read?
Answer: 6.67%

Question: With `Cc1ccc(C(=O)c2ccccc2)cc1` as the molecule, how does the activation read?
Answer: 1.33%
